Data as given in PubChem BioAssay.
Potency and affinity values are given separately. Inconclusive results are not listed. Where a call stands in place of a potency, no number is given. Values without a mark were called inactive. Calls of active or inactive are those of the source. The rule behind the calls is not given here.

assay: OVCAR-3 cell viability loss – plate reader, dry powder samples, PAX8 inhibitor project, dose response (AID 743044); settings: NIH:OVCAR-3 ovarian cancer cell viability; max activity: at 35 µM, stronger effect = lower value unless noted; series mostly up to 50 µM

SMILES	max activity
C[C@@H]1CN([C@@H](C)CO)S(=O)(=O)c2ccc(C#Cc3ccc(F)cc3)cc2O[C@H]1CN(C)C(=O)NC1CCCCC1	-9.84%
C[C@@H]1CN([C@@H](C)CO)C(=O)Cc2cc(NC(=O)c3ccncc3)ccc2O[C@@H]1CN(C)Cc1ccc(-c2ccccc2)cc1	8.74% [at 0.26 µM, stronger effect = lower value]
Cc1ccc(S(=O)(=O)Nc2ccc3c(c2)C(=O)N([C@@H](C)CO)C[C@@H](C)[C@@H](CN(C)Cc2ccc(Cl)c(Cl)c2)OCCCC[C@@H](C)O3)cc1	-8.95%
O=C(C[C@H]1CC[C@@H]2[C@H](COC[C@@H](O)CN2Cc2ccc(F)cc2)O1)NCc1ccccc1Cl	64.7%
CCCC#Cc1ccc([C@@H]2[C@H]3CN(S(=O)(=O)c4ccccc4F)CCCCN3[C@H]2CO)cc1	36.9% [at 8 µM, stronger effect = lower value]
Cc1ccc(S(=O)(=O)N[C@@H]2C=C[C@@H](CC(=O)N3CCC(Cc4ccccc4)CC3)O[C@@H]2CO)cc1	-14.5% [at 16 µM, stronger effect = lower value]
COc1cccc(S(=O)(=O)N(C)C[C@H]2OCc3ccccc3-c3c(n(C)c4ccccc34)C(=O)N([C@@H](C)CO)C[C@H]2C)c1	-13.7%
C[C@@H]1CN([C@@H](C)CO)C(=O)c2ccccc2-c2ccccc2CO[C@@H]1CN(C)Cc1ccc2c(c1)OCCN2C	3.55%
C[C@@H]1CCCCO[C@H](CN(C)Cc2ccccc2)[C@H](C)CN([C@H](C)CO)C(=O)c2cc(NC(=O)Nc3ccc(C(F)(F)F)cc3)ccc2O1	-9.62%
O=C(C[C@H]1CC[C@H]2[C@@H](COC[C@@H](O)CN2Cc2ccc(F)cc2)O1)NCc1ccccc1Cl	-7.1%
C[C@@H]1CN([C@@H](C)CO)C(=O)Cc2cc(NC(=O)C3CC3)ccc2O[C@H]1CN(C)Cc1ccc(-c2ccccc2)cc1	11.5% [at 0.26 µM, stronger effect = lower value]
COc1ccc(S(=O)(=O)N2CCCCN3[C@H](C2)[C@@H](c2ccc(C#CC(C)C)cc2)[C@@H]3CO)cc1	10.6% [at 8 µM, stronger effect = lower value]
C[C@@H]1CCCCO[C@@H](CN(C)C(=O)Nc2ccccc2)[C@H](C)CN([C@H](C)CO)C(=O)c2cc(NC(=O)Nc3ccc(C(F)(F)F)cc3)ccc2O1	33.8% [at 16 µM, stronger effect = lower value]
C[C@@H]1CCCCO[C@H](CN(C)Cc2ccc(C(F)(F)F)cc2)[C@@H](C)CN([C@@H](C)CO)C(=O)c2cc(NS(=O)(=O)c3cccs3)ccc2O1	-7.27% [at 0.5 µM, stronger effect = lower value]
COc1ccc(S(=O)(=O)Nc2ccc3c(c2)C(=O)N([C@@H](C)CO)C[C@H](C)[C@H](CN(C)Cc2ccc(C(F)(F)F)cc2)OCCCC[C@@H](C)O3)cc1	26.1%
C[C@@H]1CN([C@@H](C)CO)C(=O)Cc2cc(NS(=O)(=O)c3ccc(F)cc3)ccc2O[C@H]1CN(C)Cc1ccc(Oc2ccccc2)cc1	-22.3% [at 4.2 µM, stronger effect = lower value]

assay: toxicity toward immortalized ovarian surface epithelium – cell-based, plate reader, dry powder samples, cytotoxicity control for PAX8 inhibitor project, dose response (AID 743045); settings: IOSE-T80 ovarian epithelial cells; series mostly up to 35 µM;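 note: more negative values mean more cell killing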

SMILES	outcome
COc1ccc(S(=O)(=O)Nc2ccc3c(c2)CC(=O)N([C@@H](C)CO)C[C@@H](C)[C@H](CN(C)Cc2ccc(-c4ccccc4)cc2)O3)cc1	inactive
C[C@H](O)C#Cc1cnc2c(c1)C(=O)N([C@H](C)CO)C[C@H](C)[C@H](CN(C)Cc1ccc(-c3ccccc3)cc1)O2	inactive
O=C(c1ccc(F)cc1)N1C[C@@H]2N[C@H](C1)C2c1ccc(-c2ccc(F)cc2)cc1 (stereo not given in full)	inactive
C[C@H](O)C#Cc1ccc2c(c1)O[C@H](CN(C)Cc1ccc(-c3ccccc3)cc1)[C@@H](C)CN([C@H](C)CO)S2(=O)=O	inactive
C[C@@H]1CN([C@H](C)CO)C(=O)Cc2cc(NS(=O)(=O)c3ccccc3)ccc2O[C@@H]1CN(C)S(=O)(=O)c1ccc(Cl)cc1	inactive
C[C@@H]1CCCCO[C@H](CN(C)C)[C@H](C)CN([C@H](C)CO)C(=O)c2cc(NC(=O)Nc3cccc4ccccc34)ccc2O1	inactive
C[C@@H]1CN([C@H](C)CO)C(=O)c2c(c3ccccc3n2C)-c2ccccc2CO[C@@H]1CN(C)C	inactive
COc1ccccc1S(=O)(=O)N(C)C[C@@H]1Oc2cc(C#CCC3CCCC3)ccc2S(=O)(=O)N([C@@H](C)CO)C[C@@H]1C	inactive
CCCN(C)C[C@H]1OCCCC[C@@H](C)Oc2ccc(NC(=O)c3ccccc3)cc2C(=O)N([C@H](C)CO)C[C@H]1C	inactive
C[C@@H]1CN([C@@H](C)CO)C(=O)Cc2cc(NC(=O)Nc3ccc(F)cc3)ccc2O[C@H]1CN(C)CC1CCCCC1	inactive
O=C(Nc1cccc(F)c1)N[C@@H]1CC[C@@H](CCNS(=O)(=O)c2cccc(Cl)c2)O[C@@H]1CO	inactive
C[C@@H]1CN([C@@H](C)CO)C(=O)Cc2cc(N(C)C)ccc2O[C@H]1CN(C)Cc1ccc(Oc2ccccc2)cc1	inactive
Cc1ccc(S(=O)(=O)Nc2ccc3c(c2)C(=O)N([C@@H](C)CO)C[C@@H](C)[C@@H](CN(C)Cc2ccc(C(F)(F)F)cc2)OCCCC[C@@H](C)O3)cc1	inactive
Cc1cccc(-c2ccc([C@H]3[C@H](CO)N4CCCCN(S(=O)(=O)c5ccccc5C)C[C@@H]34)cc2)c1	inactive
C[C@H]1CCCCO[C@@H](CN(C)C(=O)Nc2ccc(C(F)(F)F)cc2)[C@@H](C)CN([C@@H](C)CO)C(=O)c2cc(NS(=O)(=O)c3cn(C)cn3)ccc2O1	inactive
C[C@@H]1CN([C@H](C)CO)C(=O)c2cc(NC(=O)Nc3ccccc3)ccc2O[C@@H](C)CCCCO[C@H]1CN(C)Cc1ccc(Cl)c(Cl)c1	inactive
C[C@H]1CCCCO[C@@H](CN(C)C)[C@@H](C)CN([C@@H](C)CO)C(=O)c2cc(NC(=O)Nc3ccc(C(F)(F)F)cc3)ccc2O1	inactive
C[C@H](CO)N1C[C@H](C)[C@@H](CN(C)Cc2ccc(-c3ccccc3)cc2)Oc2ccc(NC(=O)Cc3ccccc3)cc2CC1=O	inactive
C[C@H](CO)N1C[C@H](C)[C@H](CN(C)C(=O)NC2CCCCC2)Oc2cc(C#Cc3ccc(F)cc3)ccc2S1(=O)=O	inactive
O=C(Nc1ccc(C(F)(F)F)cc1)N1C[C@@H]2N[C@H](C1)C2c1ccc(-c2ccccc2)cc1 (stereo not given in full)	inactive

SMILES	outcome
C[C@@H]1CCCCO[C@H](CN(C)Cc2ccc(C(F)(F)F)cc2)[C@H](C)CN([C@@H](C)CO)C(=O)c2cc(NC(=O)Nc3ccc(F)cc3)ccc2O1	inactive
Cc1ccc(S(=O)(=O)Nc2ccc3c(c2)C(=O)N([C@@H](C)CO)C[C@@H](C)[C@@H](CN(C)Cc2ccc(C(F)(F)F)cc2)OCCCC[C@H](C)O3)cc1	inactive
C[C@H](CO)N1C[C@H](C)[C@H](CN(C)C(=O)NC2CCCCC2)OCCCC[C@H](C)Oc2ccc(NC(=O)Nc3ccc(C(F)(F)F)cc3)cc2C1=O	inactive
C[C@@H]1CN([C@@H](C)CO)S(=O)(=O)c2ccc(C#Cc3ccc(F)cc3)cc2O[C@H]1CN(C)C(=O)NC1CCCCC1	inactive
C[C@@H]1CN([C@@H](C)CO)C(=O)Cc2cc(NC(=O)c3ccncc3)ccc2O[C@@H]1CN(C)Cc1ccc(-c2ccccc2)cc1	inactive
Cc1ccc(S(=O)(=O)Nc2ccc3c(c2)C(=O)N([C@@H](C)CO)C[C@@H](C)[C@@H](CN(C)Cc2ccc(Cl)c(Cl)c2)OCCCC[C@@H](C)O3)cc1	inactive
O=C(C[C@H]1CC[C@@H]2[C@H](COC[C@@H](O)CN2Cc2ccc(F)cc2)O1)NCc1ccccc1Cl	inactive
CCCC#Cc1ccc([C@@H]2[C@H]3CN(S(=O)(=O)c4ccccc4F)CCCCN3[C@H]2CO)cc1	inactive
Cc1ccc(S(=O)(=O)N[C@@H]2C=C[C@@H](CC(=O)N3CCC(Cc4ccccc4)CC3)O[C@@H]2CO)cc1	inactive
COc1cccc(S(=O)(=O)N(C)C[C@H]2OCc3ccccc3-c3c(n(C)c4ccccc34)C(=O)N([C@@H](C)CO)C[C@H]2C)c1	inactive
C[C@@H]1CN([C@@H](C)CO)C(=O)c2ccccc2-c2ccccc2CO[C@@H]1CN(C)Cc1ccc2c(c1)OCCN2C	inactive
C[C@@H]1CCCCO[C@H](CN(C)Cc2ccccc2)[C@H](C)CN([C@H](C)CO)C(=O)c2cc(NC(=O)Nc3ccc(C(F)(F)F)cc3)ccc2O1	inactive
O=C(C[C@H]1CC[C@H]2[C@@H](COC[C@@H](O)CN2Cc2ccc(F)cc2)O1)NCc1ccccc1Cl	inactive
C[C@@H]1CN([C@@H](C)CO)C(=O)Cc2cc(NC(=O)C3CC3)ccc2O[C@H]1CN(C)Cc1ccc(-c2ccccc2)cc1	inactive
COc1ccc(S(=O)(=O)N2CCCCN3[C@H](C2)[C@@H](c2ccc(C#CC(C)C)cc2)[C@@H]3CO)cc1	inactive
C[C@@H]1CCCCO[C@@H](CN(C)C(=O)Nc2ccccc2)[C@H](C)CN([C@H](C)CO)C(=O)c2cc(NC(=O)Nc3ccc(C(F)(F)F)cc3)ccc2O1	inactive
C[C@@H]1CCCCO[C@H](CN(C)Cc2ccc(C(F)(F)F)cc2)[C@@H](C)CN([C@@H](C)CO)C(=O)c2cc(NS(=O)(=O)c3cccs3)ccc2O1	inactive
COc1ccc(S(=O)(=O)Nc2ccc3c(c2)C(=O)N([C@@H](C)CO)C[C@H](C)[C@H](CN(C)Cc2ccc(C(F)(F)F)cc2)OCCCC[C@@H](C)O3)cc1	inactive
C[C@@H]1CN([C@@H](C)CO)C(=O)Cc2cc(NS(=O)(=O)c3ccc(F)cc3)ccc2O[C@H]1CN(C)Cc1ccc(Oc2ccccc2)cc1	inactive
